Only some compounds are listed: those with a hit (about 4.7% of all), similar ones and a draw of the others.
TRHR agonist: qHTS for Small Molecule Agonists and Allosteric Enhancers of Human TRH Receptor: Primary Screen for Agonists. AID 493084, 2011. TRHR cells, calcium flux fluo-8, FDSS agonist mode. 0.18% of 360,000 active. Thyrotropin-releasing hormone receptor (Homo sapiens), P34981. activation, % at 2 µM
Target sequence (P34981 whole entry, looked up): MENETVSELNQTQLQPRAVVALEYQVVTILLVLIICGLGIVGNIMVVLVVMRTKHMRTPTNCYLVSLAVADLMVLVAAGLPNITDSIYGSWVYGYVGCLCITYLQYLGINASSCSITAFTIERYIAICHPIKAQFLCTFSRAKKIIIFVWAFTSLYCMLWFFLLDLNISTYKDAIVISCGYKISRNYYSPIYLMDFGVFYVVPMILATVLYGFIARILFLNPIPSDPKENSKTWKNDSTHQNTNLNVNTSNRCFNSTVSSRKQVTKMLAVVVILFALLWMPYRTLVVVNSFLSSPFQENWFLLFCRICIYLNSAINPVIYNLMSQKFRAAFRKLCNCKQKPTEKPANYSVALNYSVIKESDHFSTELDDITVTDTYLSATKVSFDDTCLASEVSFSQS
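TRHR-expressing cells loaded with fluo-8 calcium dye; 23 nL library compound pin-transferred, kinetic FDSS fluorescence (Ex 480/Em 530) recorded about 180 s for agonist-induced calcium release, before a 10 nM TRH EC20 addition for potentiator mode.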
D1 antag: Antagonist of Human D 1 Dopamine Receptor: qHTS. D(1A) dopamine receptor (Homo sapiens), P21728. HEK293 TREx D1 cells, calcium flux, dopamine EC80; stronger effect = lower value. activity change, negative = inhibition, % at 10 µM. 3.2% of 360,000 active. AID 504652, 2011; in the data active = activity change below about -30%
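Compound effects on dopamine-evoked calcium signalling were measured in tetracycline-induced HEK293 Trex D1 cells. Dopamine at EC80 followed a 180 s compound pre-read, and fluorescence was tracked kinetically for 180 s more.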
TRHR enhancer: qHTS for Small Molecule Agonists and Allosteric Enhancers of Human TRH Receptor: Primary Screen for Enhancers; enhancement, % at 2 µM; 0.66% of 360,000 active; AID 493056, 2011; Thyrotropin-releasing hormone receptor (Homo sapiens), P34981; TRHR cells, fluo-8 calcium fluorescence, EC20 TRH enhancement; in the data active = enhancement above about 30%
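TRHR-expressing cells loaded with fluo-8 calcium dye were read kinetically (ex 480/em 530) during compound addition, then stimulated with an EC20 of TRH (10 nM final). Enhancement of the Gq-mediated intracellular calcium response was scored.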
D1 ag: Allosteric Agonists of the Human D1 Dopamine Receptor: qHTS; D(1A) dopamine receptor (Homo sapiens), P21728; HEK293 T-REx D1 cells, calcium flux, agonist mode; activation, % at 2 µM; 1% of 360,000 active
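Agonism was scored from calcium flux recorded over 180 s (1 read/s) after pintool compound addition, following a 10-cycle baseline. Cells were inducible force-coupled HEK293 TREx D1, plated overnight at 30 C and loaded with no-wash calcium dye.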
D1 PAM: Potentiators of Human D1 Dopamine Receptor: qHTS | potentiation, % at 10 µM | HEK293 TREx D1 cells, calcium flux, dopamine EC20 potentiation | AID 504651, 2011 | D(1A) dopamine receptor (Homo sapiens), P21728 | 0.036% of 360,000 active; in the data active = potentiation above about 30%
Each line names hits and unclear results; the compound was inactive in the other large screens; ! = repeats disagree. Cut-off read from the data, not from the text of the source, unless noted: active = activation above about 30%; inactive = the rest.

O=C(Nc1cccc(C(=O)N2CCCc3ccccc32)c1)c1ccccc1	D1 antag -36.9
Cc1ccc(S(=O)(=O)N(C)Cc2nc(-c3ccc(Br)cc3)no2)cc1	D1 antag -35.6
CCn1c(SCC(=O)Nc2cc(C)ccc2F)nnc1-c1ccccc1O	none
CCOC(=O)N1CCN(C(=O)CSCc2nc(-c3ccccc3F)oc2C)CC1	D1 antag -44
CC1=NN(c2ccc(Cl)cc2)C(=O)C1	none
COc1cc(CN2CCNC(=O)C2CC(=O)NC2CCCCC2)cc(OC)c1 (stereo not drawn)	none
Cc1cccc(-n2cc(-c3ccccc3)c3c(=O)[nH]cnc32)c1	D1 antag -45
O=C(Nc1ccccc1C(=O)Nc1ccccn1)c1ccccc1F	none
Cc1ccc(NC(=O)C2CCN(c3cc(C)nc4c(-c5ccc(Cl)cc5)c(C)nn34)CC2)c(C)c1	none
CN(C)CCN(Cc1ccco1)C(=O)c1oc2ccccc2c1NC(=O)c1ccccc1	D1 antag -42.1
O=C(NCc1ccc(F)cc1)c1ccc(Nc2nc3ccccc3n3nnnc23)cc1	D1 antag -30
O=C(c1ccccc1-c1nc(-c2ccc(Cl)cc2)no1)N1CCCC1	D1 antag -34.9
CCOc1cccc(C2CC(=O)Nc3cc4c(cc32)OCCO4)c1 (stereo not drawn)	D1 antag -32, D1 ag 45
CCc1ccc(CN2CCC(n3nccc3NC(=O)C3CCCC3)CC2)cc1	D1 PAM 32
COc1ccc(NC(=O)CN2C(=O)CSc3ccc(S(=O)(=O)N(C)C)cc32)cc1OC	none
CC(=O)c1cccc(NC(=O)CSc2nc(=O)n(CCN3CCOCC3)c3c2CCCC3)c1	none
O=C(NCc1ccncc1)c1nc(-c2cccs2)no1	none
O=C(CN1CCN(C(=O)c2ccco2)CC1)Nc1ccc(Br)cc1	none
O=C1N/C(=N\S(=O)(=O)Cc2ccccc2)S/C1=C/c1cc([N+](=O)[O-])ccc1O	TRHR agonist 102, TRHR enhancer 49, D1 ag 267
COc1ccc(CN2CCc3ccc(NC(=O)CCc4ccccc4OC)cc3C2)c(O)c1	D1 antag -83
C/C(N)=C(/C#N)C(=O)CSc1nnc(-c2ccc3c(c2)OCO3)o1	none
Clc1ccc(OCCCNCc2ccccc2)c(Br)c1	D1 ag 92.8
CCC(=O)c1ccccc1OCCN1CCN(Cc2ccccc2)CC1	none
CCN(CC)CCNC(=O)c1ccc(NC(=O)c2ccccc2-c2ccc(C(F)(F)F)cc2)cc1	D1 ag 70.0
Cc1ccc(S(=O)(=O)N(CC(=O)Nc2ccc3c(c2)OCO3)c2cc(Cl)cc(Cl)c2)cc1	none
COc1ccccc1C(C)NS(=O)(=O)c1cccs1 (stereo not drawn)	none
C=CCNC(=O)c1onc(CSc2ccccc2F)c1C(=O)O	none
O=C(Nc1cccc(-n2cnnn2)c1)c1cc(Cl)ccc1Cl	D1 antag -44
N#CC1CC(c2ccccc2)Nc2cc(Cl)ccc2N1 (stereo not drawn)	D1 antag -89.9
CN(C(=O)c1ccc2c(c1)N(Cc1cccc(Cl)c1)C(=O)c1ccccc1S2(=O)=O)C1CCCCC1	none
Cn1c(=O)[nH]c(=O)c2c1nc1n2CCN1Cc1ccccc1	D1 antag -61
O=c1c2cccc3c(N4CCOCC4)ccc(c32)c2nc3ccccc3n12	TRHR agonist 51, D1 ag 72
C=CCOC(=O)C1=C(C)NC(C)=C(C(=O)OCC=C)C1c1ccco1	D1 antag -30.2
CC(C)CNc1cc(NC2CCCCC2)c2c3c(onc13)-c1ccccc1C2=O	none
Cc1cccc(N2CCN(C(=O)Nc3ccc(F)cc3)CC2C)c1 (stereo not drawn)	D1 ag 32.6
O=C(COc1ccc(Cl)cc1)Nc1ccccc1C(=O)NCc1cccnc1	D1 ag 87.7
CN1CCC(N(C)CC(O)c2ccccc2)CC1 (stereo not drawn)	none
CCCCCOc1c(Cl)cc(C(=O)N(Cc2ccc(C)o2)C2CCS(=O)(=O)C2)cc1Cl (stereo not drawn)	D1 ag 30
CC(C)n1cnnc1SCC(=O)Nc1ccc(N2CCCCC2)cc1	none
O=S(=O)(NCC(c1ccco1)N1CCN(c2ccc(F)cc2)CC1)c1ccc(F)cc1 (stereo not drawn)	D1 antag -34
CCc1nnc(NC(=O)c2nc(SC)ncc2Cl)s1	none
O=C(Nc1ccc(F)cc1)[C@@H](c1ccccc1)N1Cc2ccccc2C1=O	none
Cc1ccc(-n2ncc3c(Nc4cccc(C(F)(F)F)c4)ncnc32)cc1C	none
CN1CCN(C(=O)Cn2ncc3c4ccccc4n(Cc4ccc(Cl)cc4)c3c2=O)CC1	none
COc1cc2[nH]c3c(Cl)ncnc3c2cc1OC	none
CN(C)C(=C(C#N)C#N)N1CCN(c2ccc(Cl)cc2)CC1	none
Cc1ccc(NS(=O)(=O)c2ccc3c(c2)N(C)C(=O)CC(=O)N3C)cc1Cl	none
COc1ccc(CNCCC(c2ccc(OC(C)C)cc2)C(C)C)cc1OC (stereo not drawn)	D1 ag 35
O=C1c2ccccc2C(=O)N1CCCCN(C(=O)c1cc([N+](=O)[O-])cc([N+](=O)[O-])c1)c1ccc(Cl)cc1	D1 antag -50.9
CN(C)c1ccc(/C=C2\C(=N)N3C(=NC2=O)Sc2cc(S(C)(=O)=O)ccc23)cc1	TRHR agonist 34, D1 ag 78
CN(CC(=O)Nc1ccc(F)cc1)C(=O)COc1ccccc1Cc1ccccc1	D1 antag -85
O=C(Nc1ccc(F)cc1)c1cccc(N2CCCS2(=O)=O)c1	none
CC(C)(C)c1ccccc1Nc1nc(C#N)nc(NC2CCCC2)n1	none

Source: PubChem
